Drawing on PubChem BioAssay (NCI), this text covers growth for 8 compounds.

Compounds without any hit were thinned out: in the full panel of roughly 83,000, 20% have a hit.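 Single-concentration screen, 48 h exposure, 96-well plates. Endpoint: percent growth. Below 10 = active.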 Unmarked numbers belong to inactive results. Calls of active or inactive are those of the source.

Assay in all cases: NCI-60 one-dose screen, 48 h (100 = growth as untreated, 0 = no growth, -100 = all killed)
Common to all, as to details: 10 µM unless noted

Experiment [1] deals with HCT-15 colon.
Experiment [2] deals with HT29 colon.
For experiment [3], the system named is SNB-75 CNS.
In experiment [4] the test system is SNB-19 CNS.
Experiment [5] deals with U251 CNS.
Experiment [6] concerns PC-3 prostate.
The test system of experiment [7] is SK-MEL-5 melanoma.
In experiment [8] the test system is UACC-62 melanoma.
The subject of experiment [9] is LOX IMVI melanoma.
Experiment [10] relates to SK-MEL-28 melanoma.
For experiment [11], the system named is EKVX NSCLC.
Experiment [12] relates to SN12C renal.
Experiment [13] deals with TK-10 renal.
Experiment [14] deals with ACHN renal.
Experiment [15] deals with CAKI-1 renal.
Experiment [16] deals with A498 renal.
The test system of experiment [17] is CCRF-CEM leukemia.
The test system of experiment [18] is MOLT-4 leukemia.
The subject of experiment [19] is SK-MEL-2 melanoma.
Experiment [20] deals with UO-31 renal.

With `CCOC(=O)c1cnc2c(C)cc(C)cc2c1NCCCN(C)C`, the growth in experiment [1] is 28.2%; in [2], 13.1%; in [3] it was 51.1%; in [4] it was 42.4%; in experiment [5], 28.3%; in experiment [6] it was 22%. For the same compound, the growth in [7] is 46.5%; in experiment [8], 46.7%; in experiment [9] it was 23.2%; in [10] it was 76.2%; in [11] it was 41%; in experiment [12], 37.6%. In addition, the growth in experiment [13] is 30.7%; in [14], 28.7%; in experiment [15], -7.71% (active); in experiment [16] it was 64.5%; in experiment [17], 19.8%; in [18] it was 5.24% (active).
In the case of `C/C(=C\CCc1ccoc1)CC/C=C(\C)CCCN1CCSCC1`, the growth in experiment [1] is 43.3%; in experiment [2], 45.8%; in [3] it was 93.4%; in experiment [4], 87.8%; in [5] it was 76.7%; in experiment [6], 84.3%. Besides, the growth in experiment [7] is 37.8%; in experiment [8], 75.3%; in [10], 88.7%; in experiment [19], 85.5%; in [12], 76.7%; in experiment [20], 62.4%. The growth in [13] is 84.9%; in [14], 83.8%; in experiment [15], 80.7%; in experiment [16], 38.2%; in experiment [17], 62.9%; in experiment [18] it was 79.6%.
For `Cc1ccc(C(=O)Cc2ccccc2)c(O)c1`, the growth in experiment [1] is 102%; in [2], 110%; in experiment [3] it was 97.8%; in experiment [4], 95.4%; in [5] it was 98.9%; in [6], 99.8%. For the same compound, the growth in experiment [7] is 108%; in experiment [8] it was 90.4%; in experiment [9], 98%; in [19], 101%; in experiment [11], 99.4%; in experiment [12] it was 94.8%. For the same compound, the growth is 86.4% in [20]; 104% in experiment [13]; 102% in experiment [14]; 95% in experiment [15]; 112% in experiment [17]; 92.3% in [18].
On to `CCNCCCn1c2c(c3ccc(F)cc3c1=O)C(=O)c1cc(OC)cnc1-2`, for which the growth is 2.25% (active) in experiment [1]; -14.9% (active) in experiment [2]; -18.2% (active) in experiment [3]; 12.1% in experiment [4]; -25.8% (active) in experiment [5]; -3.56% (active) in experiment [6]. Also, the growth in experiment [7] is -99.1% (active); in experiment [8], -34.5% (active); in experiment [9] it was -64.9% (active); in [19], -3.1% (active); in experiment [11] it was -14.4% (active); in experiment [12] it was 1.58% (active). The growth in [20] is -90.7% (active); in experiment [14] it was -47.5% (active); in [17] it was 1.07% (active); in experiment [18] it was -15.6% (active).
As for `NS(=O)(=O)c1ccc(-n2ncc3c(N/N=C/c4ccccc4)ncnc32)cc1`, the growth in experiment [1] is 108%; in experiment [2], 81%; in experiment [3] it was 104%; in experiment [4] it was 80.4%; in experiment [5], 89.7%; in experiment [6], 80.6%. For the same compound, the growth was 86.7% in experiment [7]; 96.8% in [8]; 91.7% in [9]; 70.5% in experiment [19]; 108% in [11]; 93% in [12]. Moreover, the growth in experiment [20] was 68.8%; in experiment [13], 93.6%; in [14] it was 94.7%; in [15], 53.4%; in [16] it was 111%; in experiment [17] it was 84.6%. The growth in [18] was 71.4%.
Turning to `Cc1ccc(/C=C/C(=O)c2ccc(F)cc2)s1`, the growth is 67.3% in experiment [1]; 43.5% in [2]; 90.9% in [3]; 88% in experiment [4]; 51.6% in experiment [5]; 63.8% in [6]. For the same compound, the growth was 90.6% in experiment [7]; 72.7% in experiment [8]; 58.3% in experiment [9]; 85.8% in experiment [19]; 81.1% in [11]; 71.7% in [12]. For the same compound, the growth is 57.6% in [20]; 83% in experiment [14]; 78.6% in experiment [15]; 8.11% (active) in experiment [17]; 11.6% in experiment [18].
As to `CC(=O)Nc1c(Cl)cc2c(c1Cl)Cc1ccccc1-2`, the growth was 99.9% in [1]; 106% in experiment [2]; 94.7% in experiment [3]; 101% in experiment [4]; 92.4% in experiment [5]; 86.9% in [6]. For the same compound, the growth in experiment [7] is 97.3%; in experiment [8], 84.8%; in experiment [9], 87.9%; in [19], 93.8%; in experiment [11], 64.3%; in experiment [12], 90.9%. Further, the growth in experiment [20] was 69.2%; in experiment [13], 115%; in [14] it was 100%; in experiment [15], 86.1%; in experiment [16] it was 93.7%; in [17], 102%. In addition, the growth in experiment [18] is 93%.
As to `C/C(=C\CCc1ccoc1)CC/C=C(\C)CCCC1COC(=O)C1` (configuration not stated), the growth in experiment [1] was 99.2%; in [2], 113%; in experiment [3] it was 96.7%; in experiment [4], 99.6%; in [5] it was 95.6%; in experiment [6], 91.2%. The growth in experiment [7] was 98.6%; in experiment [8], 80%; in [10], 96.9%; in experiment [19], 100%; in experiment [20], 78.8%; in experiment [13], 114%. The growth is 97.5% in experiment [14]; 94.4% in [15]; 91.3% in experiment [16]; 93% in experiment [17]; 92.2% in experiment [18].
